# Results from ChEMBL document CHEMBL4513216, “Probing the Open Global Health Chemical Diversity Library for Multistage-Active Starting Points for Next-Generation Antimalarials” (ACS Infect Dis, 2020).
# Out of some 69,000 compounds screened, about 8,600 (12%) showed an effect of 50% or more. The sample holds strong results, similar compounds and a random draw of the others, so the mix is not that of the screen.
# Tested on: Plasmodium berghei
# Test: Screen against P. berghei liver stage (PbLuc), transformed with Luciferase, at 10uM
# Format: functional, HepG2
# Details: tested at 10 uM
row,Structure (SMILES),INHIBITION [%]
1,CN1CCC(CN(C)S(=O)(=O)CC2CCCCC2)CC1,72.3
2,CCC1(CC)CC(=O)N(CC(O)c2cccc(Br)c2)C1=O (stereo unspecified),-8
3,CN(c1ncnc2ccccc12)C1CCCN(c2cccnn2)C1 (stereo unspecified),52
4,Cc1cccc(CNC2CCCc3c2cnn3Cc2ccccc2)c1 (stereo unspecified),26.4
5,CCC(=O)N1CCN(C(=O)Nc2cccc(F)c2)[C@H]2CS(=O)(=O)C[C@H]21,61.9
6,Cc1cccc(=O)n1CCC(=O)N(C)Cc1cccc2ncccc12,33.1
7,Cc1cc(N2CCC(n3cc(CN4CCSCC4)nn3)CC2)ccn1,30.9
8,CCCN(CCc1ccccn1)C(=O)Cn1cnnn1,-17.8
9,CN(C)CCN(C)C(=O)NC1CCC(Oc2ccccc2C#N)CC1 (stereo unspecified),34
10,C[C@@H]1CN(C(=O)CCN2CCCC2)CC[C@@]1(O)C1CCOCC1,25.4
11,Cn1cc(CC2CCN(C(=O)NCCCc3ccc(O)cc3)C2)cn1 (stereo unspecified),49.2
12,Cc1ccc(C(=O)N2CC(c3cccnc3)C2)cc1N1CCNC1=O,56.7
13,Cc1ccnn1CCC(=O)N(Cc1ccsc1)CC(C)C,41.5
14,O=C(Cc1cn2ccsc2n1)N1CCCC(n2cccn2)C1 (stereo unspecified),-1.12
15,COCCOc1ncccc1C(=O)N(C)c1nccs1,45.2
16,CC(C)=CCN1C(=O)[C@@H]2CC[C@H]1CN(C(=O)CCc1nnc(Cl)[nH]1)C2,-15.3
17,Cc1nc(C)n(CC2CCCCN2CC(=O)N(C)Cc2ccco2)n1 (stereo unspecified),28.6
18,CCn1nc2nc(SCC(=O)O)cc(C(F)F)c2c1C,20.4
19,Cc1cc(NC(=O)c2nn(C3CCS(=O)(=O)C3)c3c2CCCC3)no1 (stereo unspecified),26.7
20,Cc1cc(C[C@@H]2CCC[C@H]2NCc2ccccc2C(F)(F)F)on1,70.5
21,COc1ccc(-c2cc(C3=NC(=CN4CCN(C)CC4)NO3)[nH]n2)cc1,40.7
22,CN(C)CC(=O)N1CCc2sc(C(=O)NCC3CC3)cc21,-17.1
23,CCCNC(=O)CN1CCOC(CC)C1 (stereo unspecified),61.3

row,Structure (SMILES),INHIBITION [%]
1,O=C(CSc1ncccn1)N1C[C@@H]2CC[C@H]1CN(Cc1ccncc1)C2,21.6
2,CC(C)N(CC1CCCN(Cc2ccon2)C1)C(=O)OC(C)(C)C (stereo unspecified),39.9
3,CC1=N[C@@]2(CC[C@@H]3CN(C(=O)NCc4ccccc4C)C[C@@H]32)C(=O)N1,28.7
4,CN(C)c1ncc(-c2cc(C(=O)N3CCCC3)n(CC3CC3)c2)cn1,3.58
5,CCCOCCNc1nc2c(s1)c(C)nn2C,-18.6
6,O=C(Nc1ccccc1)C1CN(CC2CCOCC2)CC12CCOCC2 (stereo unspecified),-42.9
7,CCn1ccnc1C1CCN(Cc2c(F)cccc2F)CC1,43.9
8,CCn1c(C)cc(C(=O)N2CCCC(C(=O)c3nccn3C)C2)c1C (stereo unspecified),-1.09
9,CN1CCC(Oc2ccc(-n3ccnc3-c3nccn3C)cc2)CC1,13
10,CC1CCN(CCCNC(=O)c2ccc(N(C)S(C)(=O)=O)cc2Cl)CC1,79.2
11,CCN(Cc1ccc2c(c1)OCCO2)C(=O)NCCc1cnn(C)c1,8.15
12,Cc1ccccc1OC1CCN(CC(=O)Nc2cn(C)nc2C)CC1,17.3
13,CS(=O)(=O)N1CCC(C(=O)NC(Cc2ccsc2)c2cccnc2)CC1 (stereo unspecified),47.1
14,OC1COCCN(Cc2cccc(N3CCOCC3)c2)C1 (stereo unspecified),15.9
15,Cc1cnc(CN2CCCC2c2noc(C(C)C)n2)cn1 (stereo unspecified),9.54
16,CCc1ccc(C(=O)NC[C@H]2CCCN2C(=O)c2ccc(CC)o2)o1,-3.68
17,CN(CC(=O)Nc1cc(CC2CCCCC2)n[nH]1)S(C)(=O)=O,-37
18,CCc1c(C)nc2n(c1=O)CC(C(=O)Nc1ncccc1C)CS2 (stereo unspecified),-0.621
19,COC[C@@]12CCO[C@@H]1CCN(C(=O)c1ccc(F)c(F)c1)C2,-30.6
20,Cc1cc(C)c(CNC(=O)NC2COc3ccccc3C2)c(=O)[nH]1 (stereo unspecified),10.6
21,CCS(=O)(=O)N1CCCn2cnc(COc3cccnc3)c2C1,14.6
22,CC1=Nc2c(c(O)nn2C(C)C)C(c2cccnc2)S1 (stereo unspecified),-3.19
23,CC(=O)N1C[C@H]2CC[C@@H](C1)N(S(=O)(=O)c1ccc(F)cc1Cl)C2,-10.2

row,Structure (SMILES),INHIBITION [%]
1,COc1ncccc1CN1CCC2(CCCN2S(C)(=O)=O)CC1,45.2
2,CCCc1cc(CNC2CCN(c3cc(C(C)C)nc(C)n3)CC2)on1,61.3
3,CN(C)S(=O)(=O)N(Cc1cscn1)c1ccccc1,62.4
4,COc1cc(-c2cc(NC3CCCC3)nc3[nH]ccc23)nc(N)n1,42.1
5,COc1cccc(CNCCc2cccc(C(N)=O)c2)c1,-0.758
6,COCC(=O)N1CCC([C@@H]2C[C@H](C(F)(F)F)n3nc(C)cc3N2)CC1,-6.92
7,Cc1nc2cc(C3CCN(Cc4ccccc4F)C3)nn2c(O)c1C (stereo unspecified),61.7
8,Cc1cc(C(=O)N2CCc3nnc(N)cc3C2)c(C)n1-c1cccnc1,11.8
9,NC(=O)CN1CCN(C(=O)c2cc(Cl)cc3cccnc23)CC1,13.4
10,CCc1nc(NC(=O)N(C)Cc2ccoc2)nn1C,63.6
11,Cc1ccc(OCCN2CCN(Cc3cnn(CCO)c3)CC2)cc1,22.25
12,Cc1ccc(-c2noc([C@@H]3Cc4nc[nH]c4CN3)n2)cc1,36.2
13,CCC(NC(=O)c1cc(OC)c2c(c1)OCCO2)c1cccs1 (stereo unspecified),24.3
14,COCCN1CCO[C@@H]2CN(Cc3ccccc3OC)C[C@@H]2C1,2.4
15,CC(C)(C)CN[C@@H]1CO[C@H](CNC(=O)C2CCCC2)[C@H]1O,51
16,COC(CNC(=O)C1CCN(S(C)(=O)=O)CC1)c1ccc(C)s1 (stereo unspecified),36.8
17,Cc1cc(=O)c2ccccc2n1CC1CCNC1 (stereo unspecified),12.8
18,c1cncc(CN2CCCC3(COCCN(c4cnccn4)C3)C2)c1 (stereo unspecified),12.7
19,CCn1ccnc1CNc1nccc(-c2cn(C)nc2C)n1,-67.9
20,O=C(C1CCOC1)N1CCC2(CC1)CN(Cc1nccs1)CCO2 (stereo unspecified),15.9
21,CCc1c(C)sc2c1c(N)nc(=O)n2CCCN(C)C,-11.9
22,CCn1ccc(C(=O)Nc2ccc3c(c2)C(C)(C)C(=O)N3C)n1,40
23,CC(C)(C)c1nc(CNc2cc3c(cc2Cl)NC(=O)CO3)no1,5.91

row,Structure (SMILES),INHIBITION [%]
1,COc1c(F)cc(-c2cn(CCn3c(C)cc(C)nc3=O)nn2)cc1Cl,-4.68
2,COc1ccc(C(CO)NC(=O)Nc2cccc(C(C)=O)c2)cc1 (stereo unspecified),-6.51
3,Cc1nc(C2CCCN2CCCS(=O)(=O)N(C)C)no1 (stereo unspecified),54.3
4,CC[C@@H]1N(Cc2ccc(F)cc2)CCC[C@]12CCC(=O)N2CCOC,-69.5
5,Cc1cnn(CC2CCCCN2C(=O)c2ccccc2-n2cccn2)c1 (stereo unspecified),38.8
6,O=C(NCc1ccccn1)[C@@]12CCO[C@@H]1CCN(c1ncccn1)C2,41.2
7,CC(NCc1cnc(N2CCOCC2)s1)c1ccc(Cl)s1 (stereo unspecified),-19.1
8,O=C(c1ccccn1)N1CCN(c2ccc(-c3cccnc3)nn2)CC1,21.6
9,Cc1cccc(OC2CCN(c3ccc(C#N)cn3)CC2)n1,51.1
10,Cc1cccc(C(=O)N2C[C@@H]3OCCN(C(C)C)[C@@H]3C2)n1,18.8
11,COc1cc(C)ccc1S(=O)(=O)N1CC[C@](C)(O)[C@H](C)C1,25.5
12,COCCO[C@H]1CCN(C(=O)c2ccno2)[C@H]1Cc1ccncc1,18.3
13,COC(=O)c1cc(OCC2CCC2)cc(C(=O)N[C@@H]2CNCC[C@H]2O)c1,11.9
14,COC[C@@H]1CCC[C@@]12CN(Cc1ccc(C)s1)CCO2,14.1
15,c1ccc(Cc2noc(CN3CCOC(Cn4cncn4)C3)n2)cc1 (stereo unspecified),13.3
16,Cc1ccc(N2CCC3(CCN(C(=O)c4ccsc4)CC3)CC2)nn1,9.63
17,CC(C)NC(=O)N1CCN(C(=O)C2CCOCC2)CC2(CNC(=O)C2)C1 (stereo unspecified),1.9
18,CCc1nc2n(n1)CC(NCC(=O)Nc1oc(C)c(C)c1C#N)CC2 (stereo unspecified),-13.5
19,c1cc(-c2nc3c(c(NCCn4ccnn4)n2)CCNCC3)ccn1,72.1
20,O=C1CC2(CCCCN2C(=O)c2ccoc2)CN1Cc1ccccc1 (stereo unspecified),24.8
21,CN(C)S(=O)(=O)NCC(Cc1cccc(F)c1)N1CCNC1=O (stereo unspecified),-15.3
22,CC1CCc2nn(CCNC(=O)C3CCCC3)c(=O)cc2C1 (stereo unspecified),-28.1
23,CN(C)CCOCC1CN(Cc2ccsc2)Cc2ccnn2C1 (stereo unspecified),11.4

row,Structure (SMILES),INHIBITION [%]
1,COCc1ccccc1NC(=O)CCNC(=O)c1ccoc1,-77.9
2,CC(C)CN1CC[C@@H]2[C@@H]1CCN2S(=O)(=O)c1cn(C)cn1,13.7
3,Cc1n[nH]cc1CNc1ccc2c(c1)N(C(=O)OC(C)(C)C)CCC2,31.8
4,Cc1ccc(C)c(CC(=O)NC2(C#N)CCOCC2)c1,20.4
5,CC1CCCCN1C(=O)c1coc(COc2cccc3cnccc23)n1 (stereo unspecified),68.4
6,CN1CCN(c2ccc(NCc3ccc(OC(F)(F)F)cc3)cn2)CC1,83.2
7,Cc1csc2c(N3CCNC(C(=O)N4CCCC4)C3)ncnc12 (stereo unspecified),-10.1
8,c1coc(-c2noc(CN3CCc4cncnc4C3)n2)c1,26.43
9,CN(C)C(=O)C1(Oc2ccc(Cl)cc2)CCNCC1,1.79
10,CN1CCCC1CCNC(=O)Nc1ccccc1 (stereo unspecified),27.3
11,O=C1CC[C@H]2CN(Cc3cccnc3)CC[C@H]2N1CCc1c[nH]cn1,23.9
12,Cc1ccc(C(=O)NCC2(O)CCOCC2)cc1F,48.4
13,Fc1ccc(-c2nc(CN3CCn4c(nnc4C4CC4)C3)co2)cc1,-21.7
14,O=C1CCCN1CCC1CCCCN1C(=O)c1ccc(SCCO)cc1 (stereo unspecified),58.2
15,O=C1N(Cc2ccncc2)CCC12CCCN(c1ncc(F)cn1)C2 (stereo unspecified),39.5
16,O=c1oc(-c2ccc(F)cc2)nn1CC1CCOC1 (stereo unspecified),62.3
17,CCN1CCN(c2ccccc2NC(=O)N(C)C2CCSC2)CC1 (stereo unspecified),74.9
18,Cn1nccc1CCC(=O)NC1CCCN(c2ccccn2)C1 (stereo unspecified),25.05
19,c1cc(-c2ccc3nc(C4CCN(CC5CC5)CC4)nn3c2)cs1,23.6
